Assay outcomes (PubChem)
Most compounds without a hit are left out; they make up all but 1.7% or so of the library.
CTSL1 counter: blocks F. hepatica cathepsin L1 in PFM18AAP counter-screen; recombinant F. hepatica cathepsin L1, Z-Leu-Arg-MCA fluorescence; inhibition, % at 5.96 µM; 300,000 compounds, 0.49% hits;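 active means inhibition above the mean of all tested compounds plus 3 SD, set per screening campaign, cut at about 17% in these data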;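 further: 0% = plate median of test compound wells and 100% = 1 µM Z-Phe-Ala-diazomethylketone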
m5-HT2A agonist: activates the mouse 5-HT2A serotonin receptor; P35363; CHO-K1 mHTR2A beta-arrestin complementation, luminescence; percent of 30 µM serotonin response; activation, % at 7.6 µM; 360,000 compounds, 0.66% hits; AID 624169;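 active means activation above a run cutoff, the mean activation of all tested compounds plus 3 SD, cut at about 14% in these data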;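 further: 0% = plate median of compound wells and 100% = 30 µM serotonin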
LANA-H2A inh: blocks KSHV LANA binding to histone H2A/H2B; Q9QR71; cell-free LANA-H2A/H2B peptide, fluorescence polarization; inhibition, % (concentration not given with the values); 320,000 compounds, 0.6% hits; AID 2629; in the data active means inhibition mostly above about 10%, no sharp cut-off; inactive means mostly below about 6.7%
HDAC3 inh: inhibitors of human histone deacetylase 3 | O15379 | recombinant HDAC3, fluorogenic peptide/trypsin coupled, fluorescence | inhibition, % at 8.3 µM | 320,000 compounds, 0.15% hits; in the data active means inhibition above about 26%, passing the limit was not always enough; inconclusive means no clear call, values can overlap the other calls
MOR ag counter: activates human mu opioid receptor in HTR2A counterscreen | shares compounds with m5-HT2A agonist | U2OS OPRM1 beta-arrestin PathHunter, luminescence; DMSO 0%, DAMGO 9.3 µM 100% | activation, % at 9.3 µM | 2,300 compounds, 5.3% hits | AID 624380;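 active means mean activation above the mean of DMSO-only wells plus 3 SD, cut at about 0.5% in these data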
Target sequence (P35372 whole entry, looked up): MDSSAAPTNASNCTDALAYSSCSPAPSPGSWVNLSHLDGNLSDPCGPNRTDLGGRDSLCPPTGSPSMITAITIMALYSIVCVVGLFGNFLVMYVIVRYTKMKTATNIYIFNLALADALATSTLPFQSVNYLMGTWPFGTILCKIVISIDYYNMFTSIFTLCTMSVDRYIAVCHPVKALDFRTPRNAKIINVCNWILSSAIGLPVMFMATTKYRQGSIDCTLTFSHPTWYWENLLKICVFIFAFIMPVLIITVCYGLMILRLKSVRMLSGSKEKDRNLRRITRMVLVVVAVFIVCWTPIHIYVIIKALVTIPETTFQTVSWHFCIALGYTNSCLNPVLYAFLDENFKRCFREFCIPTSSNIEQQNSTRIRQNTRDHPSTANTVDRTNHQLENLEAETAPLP
m5-HT2A ag conf: mouse HTR2A agonism confirmed. CHO-K1 PathHunter beta-arrestin recruitment, luminescence; DMSO 0%, 30 µM serotonin 100%. shares compounds with m5-HT2A agonist. activation, % at 7.6 µM. 2,300 compounds, 19% hits;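 active means mean activation across triplicates above the hit threshold derived in the original primary screen, cut at about 15% in these data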
* = called active by the depositor; ? = inconclusive; · = no result given; ! = repeats disagree.

SMILES	CTSL1 counter	m5-HT2A agonist	LANA-H2A inh	HDAC3 inh	others
CC(=NNC(=S)N1CC2CCC(CC2)C1)c1nccs1	·	-9	·	·
COC(=O)C1=COC(C)C2CN3CCc4c([nH]c5cc(OC)ccc45)C3CC12 (centres undefined)	·	-5	·	·
CNc1cc(N2CCNCC2)ccc1[N+](=O)[O-]	3	14	-3	4
NC(N)=Nc1ccc2[nH]c3c(c2c1)C[C@@]1(O)[C@H]2Cc4ccc(O)c5c4[C@@]1(CCN2CC1CC1)[C@H]3O5	-2	-4	1	60*
CC(=O)OC1CC[C@]2(C#N)[C@H]3CC[C@]4(C)[C@H](C5C=CC(=O)O5)CCC4(O)C3CCC2(O)C1 (some centres undefined)	-3	6	-3	3
C[C@H]1CCC/C=C/[C@@H]2C[C@H](O)C[C@H]2[C@H](O)/C=C/C(=O)O1	4	-1	-12	-5
COc1cccc(CCNCc2c(F)cccc2F)c1	0	21*	9	-4	MOR ag counter=-1;m5-HT2A ag conf=3
Cc1cnc(-n2c(=S)[nH]c3ccccc3c2=O)s1	·	-7	0	1
C[C@]12CCC3C(CC[C@H]4C[C@@H](O)CC[C@]34C)C1=CC[C@@H]2O (some centres undefined)	·	1	·	·
COc1ccc(-n2nnnc2C(c2ccccc2OC(F)(F)F)N2CCC(n3c(=O)[nH]c4ccccc43)CC2)cc1 (centres undefined)	·	16*	·	·	m5-HT2A ag conf=7
Clc1cccc(CNCCc2ccc3c(c2)OCO3)c1	-4	32*	2	14	MOR ag counter=0;m5-HT2A ag conf=8
O=C(NN=Cc1ccc(N(CCCl)CCCl)cc1)C(=O)c1c[nH]c2ccccc12	·	-1	·	·
Clc1ccc2sc(C3CCNCC3)nc2c1	0	38*	6	4	MOR ag counter=-1;m5-HT2A ag conf=15*
C[C@]12CC[C@H](O)CC1=CCC1C2CC[C@@]2(C)C1C[C@@H](O)[C@@H]2O (some centres undefined)	·	1	1	6
O=C(NCc1cccnc1)C(Cl)(Cl)Cl	0	24*	-6	-6	MOR ag counter=-1;m5-HT2A ag conf=-4
Nc1cc(N2CCNCC2)ccc1[N+](=O)[O-]	0	42*	3	11	MOR ag counter=0;m5-HT2A ag conf=28*
O=C(NN=Cc1ccc(N(CCCl)CCCl)cc1)c1cc(=O)[nH]c(=O)[nH]1	·	18*	·	·	MOR ag counter=-1;m5-HT2A ag conf=-2
S=C=Nc1cccc(C2(N3CCCCC3)CCCCC2)c1	1	24*	0	-7	m5-HT2A ag conf=0
C=CCN1CCc2cccc3c2[C@H]1Cc1ccc(O)c(O)c1-3	-3	55*	2	-1	MOR ag counter=1.2*;m5-HT2A ag conf=167*
CCC(=NCCc1c[nH]c2ccccc12)c1c(O)n(C)c(=O)n(C)c1=O	-7	27*	1	4	MOR ag counter=0;m5-HT2A ag conf=-1
c1ccc2oc(N3CCNCC3)nc2c1	2	29*	-4	1	MOR ag counter=0;m5-HT2A ag conf=11
Fc1ccc(CCNCc2cccc(Cl)c2)cc1	0	24*	-4	?	MOR ag counter=0;m5-HT2A ag conf=7
O=[N+]([O-])c1ccc(N2CCNCC2)cc1Sc1ccccn1	-1	25*	-6	4	MOR ag counter=-1;m5-HT2A ag conf=10
Cc1ccc(CN2CCCC(C(=O)c3sccc3C)C2)o1 (centres undefined)	0	-4	-3	-2
CCC(=O)O[C@@H]1[C@@H](OC(C)=O)[C@@]2(O)C(C[C@H](O)C2(C)C)[C@](C)(O)[C@H]2CC[C@@H]3[C@@H](O)[C@]12C[C@@]3(C)O (some centres undefined)	2	2	0	-9
SMILES	CTSL1 counter	m5-HT2A agonist	LANA-H2A inh	HDAC3 inh	others
CCCN1CC[C@@H]2c3cc(O)ccc3CC[C@@H]21	-3	17*	5	2	MOR ag counter=0;m5-HT2A ag conf=49*
Clc1ccccc1CN1CCN(c2ccccc2)CC1	0	27*	8	7	MOR ag counter=0;m5-HT2A ag conf=53*
COc1cccc(CNCCc2c[nH]c3ccccc23)c1	1	32*	1	-7	MOR ag counter=0;m5-HT2A ag conf=34*
CC1CN1P1(=O)OCC(C)([N+](=O)[O-])CO1 (centres undefined)	·	1	·	·
COP(=O)(OC)C1(Nc2ccc(C)cc2)CCCCC1	-3	15*	0	2	MOR ag counter=-1;m5-HT2A ag conf=-3
COc1ccc(CCNCc2ccsc2)cc1OC	2	19*	1	-1	MOR ag counter=-1;m5-HT2A ag conf=10
CCOP(=O)(OCC)/C(C#N)=C/c1ccoc1	·	0	11	-1
CN1C[C@H](CO)C=C2c3cccc4[nH]cc(c34)C[C@H]21	-2	30*	2	-112	MOR ag counter=0;m5-HT2A ag conf=94*
CC(C)[C@H]1C(=O)N2CCC[C@H]2[C@]2(O)O[C@](NC(=O)[C@@H]3C=C4c5cccc6[nH]cc(c56)C[C@H]4N(C)C3)(C(C)C)C(=O)N12	36*	49*	11*	0
Nc1cccc(SC2CC(=O)N(c3ccc(Cl)cc3C(=O)c3ccccc3)C2=O)c1 (centres undefined)	·	4	·	·
CC(C)COC(=O)c1ccccc1C(=O)OCC(C)C	1	3	0	0
CC(=O)Nc1cc(C(=O)N2CCC3(CC2)OCCO3)ccc1Sc1ccc(C)cc1	3	-1	0	1
Clc1ccc(CNCCc2ccc3c(c2)OCO3)cc1	0	2	-2	3
C[C@@H]1O[C@@H](O[C@@H]2C=C3CC[C@@H]4C(CC[C@]5(C)[C@@H](c6ccc(=O)oc6)CC[C@]45O)[C@@]3(C)CC2)[C@H](O)[C@H](O)[C@H]1O (some centres undefined)	·	18*	0	3	MOR ag counter=6.3*;m5-HT2A ag conf=9
c1ccc(-c2ccc(-c3n(-c4ccccn4)c4ccccc4[n+]3-c3ccccn3)cc2)cc1	·	-3	·	·
CCC(=NCCc1c[nH]c2ccccc12)c1c(O)n(-c2ccc(C)cc2)c(=O)[nH]c1=O	-2	-3	-2	6
CC(C)(C)C(=O)N1Cc2cc(N3CCOCC3)ccc2-n2nncc2C1	·	4	·	·
CCOC(=O)C(NC(=O)CC)(Nc1ccc(C(O)(C(=O)OCC)C(F)(F)F)cc1C)C(F)(F)F (centres undefined)	0	-6	4	12
O=C(O)c1cc[c]([Hg][Cl])cc1	-2	1	4	95*
CN1CCN(c2ccc([N+](=O)[O-])c(N)c2)CC1	-1	-4	2	6
C[C@@H]1O[C@@H](O[C@@H]2C=C3CCC4C(CC[C@]5(C)[C@@H](c6ccc(=O)oc6)CC[C@]45O)[C@@]3(C)CC2)[C@H](O)[C@H](O)[C@H]1O (some centres undefined)	25*	16*	-1	-9	MOR ag counter=7.7*;m5-HT2A ag conf=28*
C1CCC(NC2CCCCC2)CC1	·	-1	141*	2
